{
  "source": "PubChem BioAssay (NCI)",
  "note": "Compounds without any hit were thinned out: in the full panel of roughly 83,000, 20% have a hit.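 Treatment: one concentration, 48 hours, 96-well format. Scoring: percent growth, with anything below 10 considered active.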 The source made the active and inactive calls.",
  "data": [
    {"tested_on": "OVCAR-4 ovarian", "assay": "NCI-60 one-dose screen, 48 h (100 = growth as untreated, 0 = no growth, -100 = all killed)", "conditions": "10 µM unless noted", "values": [
      {"compound": "CC1CC2Oc3ccc(Cl)cc3C(=O)N2O1", "note": "(stereo unspecified)", "growth": "117% (inactive)"},
      {"compound": "COc1cccc(C(=O)NCCNc2cc(-c3cn(-c4ccccc4)nc3-c3cccc(OC)c3)ccn2)c1", "growth": "49.6% (inactive)"},
      {"compound": "CN(C)c1ccc(-c2ccc3[nH]c(=O)nc(-c4ccccc4)c3c2)cn1", "growth": "70.4% (inactive)"},
      {"compound": "CCN(CC)CCCCCCNc1cc(OC)c(Cl)c2cccnc12", "growth": "73.6% (inactive)"},
      {"compound": "NC(=N\\N=C/c1ccccc1[N+](=O)[O-])/C(N)=N\\N=C/c1ccccc1[N+](=O)[O-]", "growth": "111% (inactive)"},
      {"compound": "C[n+]1cc2cc(C(N)=O)[nH]c3c(=N)c(Cl)c(N)c1c23", "growth": "73% (inactive)"},
      {"compound": "COc1ccc(C2=Nc3c(N)ncnc3NC(c3ccc4c(c3)OCO4)C2)cc1", "note": "(stereo unspecified)", "growth": "95% (inactive)"},
      {"compound": "CCN(CC)CCN1C(=O)c2c(c(C)c3c(oc4cc(O)ccc43)c2C)C1=O", "growth": "-34.4% (active)"},
      {"compound": "O=C(Nc1ccccc1Cl)Oc1ccc(-c2ccccc2)cc1", "growth": "103% (inactive)"},
      {"compound": "O=C1/C(=C/c2ccc(F)cc2)C=C(c2ccccc2)N1CCc1ccccc1", "growth": "39.3% (inactive)"},
      {"compound": "Cc1cc(Cl)ccc1Nc1nc(C(F)(F)F)ccc1C(=O)N/N=C/c1ccc(N(C)C)cc1", "growth": "16% (inactive)"},
      {"compound": "CCN1CCN(c2cc(C)nc(NCc3cc(Nc4ccnc5cc(Cl)ccc45)ccc3F)n2)CC1", "growth": "50.5% (inactive)"},
      {"compound": "CCN(CC)CCN1CC(O)=C(c2nc(-c3ccc(Cl)cc3)cs2)C1=N", "growth": "84.6% (inactive)"},
      {"compound": "CC(=O)n1c(-c2ccc(Cl)cc2)nc2c(c1=O)C(c1ccc(Cl)cc1)c1sc3c(Cl)cccc3c1O2", "note": "(stereo unspecified)", "growth": "17.3% (inactive)"},
      {"compound": "CCN(CC)CCn1nc2c3c(cccc3c1=O)-c1ccccc1-2", "growth": "51.6% (inactive)"},
      {"compound": "Cc1cc(Cl)nc(NCc2cc(Nc3ccnc4cc(Cl)ccc34)ccc2F)n1", "growth": "9.24% (active)"},
      {"compound": "O=C(NCCCNc1cc(-c2cn(-c3ccccc3)nc2-c2cccc(O)c2)ccn1)c1ccccc1", "growth": "38.1% (inactive)"},
      {"compound": "COc1ccc(-c2cc(-c3cc(OC)ccc3OC)nc(SCC(=O)c3ccccc3)c2C#N)cc1", "growth": "91.8% (inactive)"},
      {"compound": "Nc1cc2c3c(cccc3c1)C(=O)N(CCN1CCCC1)C2=O", "growth": "49.2% (inactive)"},
      {"compound": "COc1ccc(-c2csc(C3=C(O)CN(CCCN4CCCC4=O)C3=N)n2)cc1OC", "growth": "116% (inactive)"},
      {"compound": "CCCCn1c(=O)c2c(nc(NCCc3ccc(O)c(O)c3)n2CCC)n(CCCC)c1=O", "growth": "45.5% (inactive)"},
      {"compound": "N#C/C(=C/C=C/c1cccc(Cl)c1)S(=O)c1ccccc1", "note": "(stereo unspecified)", "growth": "-52.9% (active)"},
      {"compound": "O=C1OC(c2nc3ccccc3s2)=C/C1=C\\c1ccc(O)cc1", "growth": "100% (inactive)"},
      {"compound": "CC/C=C\\CCC/C=C1/C(=O)C=C[C@@H]1C/C=C\\CCCC(=O)O", "growth": "92.5% (inactive)"},
      {"compound": "CC(=O)C(C)Cc1cc2c(cc1C)C(C)(C)CCC2(C)C", "note": "(stereo unspecified)", "growth": "104% (inactive)"},
      {"compound": "O=[N+]([O-])c1ccc(C2CC(c3ccccc3)=Nc3ccccc3S2)cc1", "note": "(stereo unspecified)", "growth": "93.5% (inactive)"},
      {"compound": "COc1ccc(-c2nc3c(c(=O)n2C(C)=O)C(c2ccc(Cl)cc2)c2sc4c(Cl)cccc4c2O3)cc1", "note": "(stereo unspecified)", "growth": "24.4% (inactive)"},
      {"compound": "FC(F)(F)c1cc(Nc2ccc3cc(OCCCN4CCOCC4)ccc3n2)ccc1Cl", "growth": "48.6% (inactive)"},
      {"compound": "CC(C)CCC[C@@H](C)[C@H]1CC[C@H]2[C@@H](Nc3ccc(O)cc3)CCC[C@]12C", "growth": "-73.1% (active)"},
      {"compound": "O=C(N/N=C/c1ccncc1)c1ccc(C(F)(F)F)nc1Nc1cccc(C(F)(F)F)c1", "growth": "-0.699% (active)"},
      {"compound": "COC(=O)[C@]12CC[C@@H](C)[C@H](C)[C@@H]1C1=CC[C@@H]3[C@@]4(C)C(C=O)=C[C@@](C)(COC(C)=O)[C@@H]4C(=O)C[C@@]3(C)[C@]1(C)CC2", "growth": "38.1% (inactive)"},
      {"compound": "O=C(Nc1ccccc1)Nc1cccc(Oc2nnc(Cl)c3ccccc23)c1", "growth": "0.217% (active)"},
      {"compound": "N#Cc1c(-c2ccccc2)cc(-c2ccc(Nc3nc(Nc4ccc(F)cc4)nc(Nc4ccc(F)cc4)n3)cc2)nc1N", "growth": "108% (inactive)"},
      {"compound": "CCn1c(C)nc2cc(C(N)=O)ccc21", "growth": "98.2% (inactive)"},
      {"compound": "O=C(/C=C/c1ccco1)c1ccc(Nc2nc(Nc3ccc(F)cc3)nc(Nc3ccc(Cl)cc3)n2)cc1", "growth": "78.4% (inactive)"},
      {"compound": "CC/C=C\\C[C@H](O)C/C=C1/C(=O)C=C[C@@H]1C/C=C\\CCCC(=O)OC", "growth": "36.8% (inactive)"},
      {"compound": "N#Cc1c(-c2cccc(Cl)c2)cc(-c2cccc(Cl)c2)[nH]c1=O", "growth": "68.4% (inactive)"},
      {"compound": "O=C1CC(N2C(=O)/C(=C/C(Cl)=C\\c3ccc([N+](=O)[O-])cc3)SC2=S)C(=O)N1c1ccc(O)cc1", "note": "(stereo unspecified)", "growth": "14.1% (inactive)"}
    ]},
    {"tested_on": "SK-OV-3 ovarian", "assay": "NCI-60 one-dose screen, 48 h (100 = growth as untreated, 0 = no growth, -100 = all killed)", "conditions": "10 µM unless noted", "values": [
      {"compound": "CC1CC2Oc3ccc(Cl)cc3C(=O)N2O1", "note": "(stereo unspecified)", "growth": "100% (inactive)"},
      {"compound": "COc1cccc(C(=O)NCCNc2cc(-c3cn(-c4ccccc4)nc3-c3cccc(OC)c3)ccn2)c1", "growth": "54.6% (inactive)"},
      {"compound": "CN(C)c1ccc(-c2ccc3[nH]c(=O)nc(-c4ccccc4)c3c2)cn1", "growth": "63.5% (inactive)"},
      {"compound": "CCN(CC)CCCCCCNc1cc(OC)c(Cl)c2cccnc12", "growth": "92.5% (inactive)"},
      {"compound": "NC(=N\\N=C/c1ccccc1[N+](=O)[O-])/C(N)=N\\N=C/c1ccccc1[N+](=O)[O-]", "growth": "102% (inactive)"},
      {"compound": "C[n+]1cc2cc(C(N)=O)[nH]c3c(=N)c(Cl)c(N)c1c23", "growth": "60% (inactive)"},
      {"compound": "COc1ccc(C2=Nc3c(N)ncnc3NC(c3ccc4c(c3)OCO4)C2)cc1", "note": "(stereo unspecified)", "growth": "97.5% (inactive)"},
      {"compound": "CCN(CC)CCN1C(=O)c2c(c(C)c3c(oc4cc(O)ccc43)c2C)C1=O", "growth": "108% (inactive)"},
      {"compound": "O=C(Nc1ccccc1Cl)Oc1ccc(-c2ccccc2)cc1", "growth": "121% (inactive)"},
      {"compound": "O=C1/C(=C/c2ccc(F)cc2)C=C(c2ccccc2)N1CCc1ccccc1", "growth": "29.1% (inactive)"},
      {"compound": "Cc1cc(Cl)ccc1Nc1nc(C(F)(F)F)ccc1C(=O)N/N=C/c1ccc(N(C)C)cc1", "growth": "42.3% (inactive)"},
      {"compound": "CCN1CCN(c2cc(C)nc(NCc3cc(Nc4ccnc5cc(Cl)ccc45)ccc3F)n2)CC1", "growth": "87.5% (inactive)"},
      {"compound": "CCN(CC)CCN1CC(O)=C(c2nc(-c3ccc(Cl)cc3)cs2)C1=N", "growth": "101% (inactive)"},
      {"compound": "CC(=O)n1c(-c2ccc(Cl)cc2)nc2c(c1=O)C(c1ccc(Cl)cc1)c1sc3c(Cl)cccc3c1O2", "note": "(stereo unspecified)", "growth": "-2.53% (active)"},
      {"compound": "CCN(CC)CCn1nc2c3c(cccc3c1=O)-c1ccccc1-2", "growth": "7.24% (active)"},
      {"compound": "Cc1cc(Cl)nc(NCc2cc(Nc3ccnc4cc(Cl)ccc34)ccc2F)n1", "growth": "85.1% (inactive)"},
      {"compound": "O=C(NCCCNc1cc(-c2cn(-c3ccccc3)nc2-c2cccc(O)c2)ccn1)c1ccccc1", "growth": "37.7% (inactive)"},
      {"compound": "COc1ccc(-c2cc(-c3cc(OC)ccc3OC)nc(SCC(=O)c3ccccc3)c2C#N)cc1", "growth": "86.7% (inactive)"},
      {"compound": "Nc1cc2c3c(cccc3c1)C(=O)N(CCN1CCCC1)C2=O", "growth": "36.9% (inactive)"},
      {"compound": "COc1ccc(-c2csc(C3=C(O)CN(CCCN4CCCC4=O)C3=N)n2)cc1OC", "growth": "109% (inactive)"},
      {"compound": "CCCCn1c(=O)c2c(nc(NCCc3ccc(O)c(O)c3)n2CCC)n(CCCC)c1=O", "growth": "96.3% (inactive)"},
      {"compound": "N#C/C(=C/C=C/c1cccc(Cl)c1)S(=O)c1ccccc1", "note": "(stereo unspecified)", "growth": "19.6% (inactive)"},
      {"compound": "O=C1OC(c2nc3ccccc3s2)=C/C1=C\\c1ccc(O)cc1", "growth": "103% (inactive)"},
      {"compound": "CC/C=C\\CCC/C=C1/C(=O)C=C[C@@H]1C/C=C\\CCCC(=O)O", "growth": "124% (inactive)"},
      {"compound": "CC(=O)C(C)Cc1cc2c(cc1C)C(C)(C)CCC2(C)C", "note": "(stereo unspecified)", "growth": "85.7% (inactive)"},
      {"compound": "O=[N+]([O-])c1ccc(C2CC(c3ccccc3)=Nc3ccccc3S2)cc1", "note": "(stereo unspecified)", "growth": "100% (inactive)"},
      {"compound": "COc1ccc(-c2nc3c(c(=O)n2C(C)=O)C(c2ccc(Cl)cc2)c2sc4c(Cl)cccc4c2O3)cc1", "note": "(stereo unspecified)", "growth": "-22.6% (active)"},
      {"compound": "FC(F)(F)c1cc(Nc2ccc3cc(OCCCN4CCOCC4)ccc3n2)ccc1Cl", "growth": "58.3% (inactive)"},
      {"compound": "CC(C)CCC[C@@H](C)[C@H]1CC[C@H]2[C@@H](Nc3ccc(O)cc3)CCC[C@]12C", "growth": "75.3% (inactive)"},
      {"compound": "O=C(N/N=C/c1ccncc1)c1ccc(C(F)(F)F)nc1Nc1cccc(C(F)(F)F)c1", "growth": "32.1% (inactive)"},
      {"compound": "COC(=O)[C@]12CC[C@@H](C)[C@H](C)[C@@H]1C1=CC[C@@H]3[C@@]4(C)C(C=O)=C[C@@](C)(COC(C)=O)[C@@H]4C(=O)C[C@@]3(C)[C@]1(C)CC2", "growth": "42.3% (inactive)"},
      {"compound": "O=C(Nc1ccccc1)Nc1cccc(Oc2nnc(Cl)c3ccccc23)c1", "growth": "-0.5% (active)"},
      {"compound": "N#Cc1c(-c2ccccc2)cc(-c2ccc(Nc3nc(Nc4ccc(F)cc4)nc(Nc4ccc(F)cc4)n3)cc2)nc1N", "growth": "100% (inactive)"},
      {"compound": "CCn1c(C)nc2cc(C(N)=O)ccc21", "growth": "105% (inactive)"},
      {"compound": "O=C(/C=C/c1ccco1)c1ccc(Nc2nc(Nc3ccc(F)cc3)nc(Nc3ccc(Cl)cc3)n2)cc1", "growth": "95.4% (inactive)"},
      {"compound": "CC/C=C\\C[C@H](O)C/C=C1/C(=O)C=C[C@@H]1C/C=C\\CCCC(=O)OC", "growth": "35.9% (inactive)"},
      {"compound": "N#Cc1c(-c2cccc(Cl)c2)cc(-c2cccc(Cl)c2)[nH]c1=O", "growth": "82.6% (inactive)"},
      {"compound": "O=C1CC(N2C(=O)/C(=C/C(Cl)=C\\c3ccc([N+](=O)[O-])cc3)SC2=S)C(=O)N1c1ccc(O)cc1", "note": "(stereo unspecified)", "growth": "33.5% (inactive)"}
    ]}
  ]
}
